# Assay outcomes: PubChem BioAssay, National Center for Advancing Translational Sciences (NCATS)
# KB-3-1 tox = qHTS assay for MDR1-selective chemotherapeutics: Primary screen using the parental adenocarcinoma cell KB-3-1; KB-3-1 viability, CellTiter-Glo ATP luminescence, 72 h; Potency, µM (top dose mostly 46.1 µM), usual class: cytotoxic; AID 1347075, 2019; actives 1.4% (n = 400,000); note: nearly all actives have a fitted effect of over 60% in size
#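 Parental KB-3-1 viability, qHTS format: 72 h compound exposure, 37 °C; CellTiter-Glo; media-only wells and DMSO plates as controls; concentration-effect fits on corrected data.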
# HT1080NT lethal = qHTS for induction of synthetic lethality in tumor cells producing 2HG: qHTS for the HT-1080-NT fibrosarcoma cell line. HT-1080-NT fibrosarcoma viability, CellTiter-Glo ATP luminescence, 48 h. actives 1.6% (n = 360,000). Potency, µM (doses to about 46.1 µM), for inactives: at the top dose activity, negative = less viability, usual class: cytotoxic;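 note: NT is the 2HG producing partner of a matched IDH1 knockdown line; 0% = DMSO-treated cells and -100% = media-only wells without cells; nearly all actives have a fitted effect of over 55% in size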
#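 HT-1080-NT fibrosarcoma cells (2HG-overproducing), 750 cells/well in RPMI with 5% FBS, dosed after 2 h and incubated 48 h at 37C. CellTiter-Glo luminescence normalized to DMSO and no-cell wells; concentration-response curves fitted and classed.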
# KB-V1 MDR tox = qHTS assay for MDR1-selective chemotherapeutics: Primary screen using the drug-selected MDR subline cells KB-V1 | KB-V1 MDR cells viability, CellTiter-Glo, 72 h | Potency, µM (highest dose often 46.1 µM), most hits filed as cytotoxic | actives 3.4% (n = 400,000) | AID 1347076, 2019; note: nearly all actives have a fitted effect of over 60% in size
#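 Compound-treated KB-V1 multidrug-resistant cells, 72 h, 37 degrees C; viability by CellTiter-Glo. Fitted qHTS curves give the values.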
# TDP1 cell noCPT = qHTS for Inhibitors of human tyrosyl-DNA phosphodiesterase 1 (TDP1): qHTS in cells in absence of CPT. Potency, µM (series often up to 46.2 µM), inactives show at the top dose activity change, negative = growth inhibition, hits mostly inhibitors. AID 686978, 2013. DT40 Tdp1-/- hTDP1 cells, no CPT, ATP luminescence, 48 h. actives 15% (n = 420,000); note: nearly all actives have a fitted effect of over 55% in size
#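 A cellular qHTS used chicken DT40 cells lacking endogenous Tdp1 but carrying stably transfected human TDP1. Compounds were applied without camptothecin, and cell growth kinetics were judged by ATP-dependent luminescence after ≥48 hr.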
# DT40 TDP1 CPT = qHTS for Inhibitors of human tyrosyl-DNA phosphodiesterase 1 (TDP1): qHTS in cells in presence of CPT; chicken DT40 Tdp1-/-;hTDP1 cells + 20 nM CPT, ATP luminescence, 48 h; Potency, µM (titrated, usually from 46.2 µM), for inactives: at the highest dose activity change, negative = growth inhibition, hits mostly inhibitors; actives 12% (n = 420,000); note: nearly all actives have a fitted effect of over 55% in size
#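 Chicken DT40 Tdp1-/- cells complemented with human TDP1, 400 cells/well, exposed to compounds plus 20 nM camptothecin for at least 48 h at 37 C; viability read as ATP content by CellTiter-Glo luminescence.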
# HT1080 IDH1KD tx = qHTS for induction of synthetic lethality in tumor cells producing 2HG: qHTS for the HT-1080-IDH1KD cell line; HT-1080 IDH1 knockdown viability, ATP luminescence, 48 h; Potency, µM (highest dose often 46.1 µM), inactives show at the top dose activity, negative = toxicity, hits mostly cytotoxic; actives 2% (n = 360,000); AID 686971, 2013;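 note: 0% = DMSO wells and -100% = cell-free medium wells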
#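 HT-1080-IDH1KD cells (IDH1 knocked down), 750/well in RPMI with 5% FBS, treated with compound 48 h at 37 degrees C. Viability by CellTiter-Glo luminescence, normalised to DMSO and no-cell wells; concentration-response curves classed.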
# Active calls of the source: *; i = inactive; ? = inconclusive; · = no result shown; ! = not active in a repeat; [ ] = remark or other dose. Sampled rows, rich in hits. Any-hit rate of the full collection: about 19%. Calls come from the whole dose curve; as a rule, active = well fitted curve in the direction sought with a large enough effect; inconclusive = small, poorly fitted or top-dose-only effect, or another doubt; inactive = no such curve, though single readings can be large; an effect the other way counts as inactive or inconclusive. Unless noted, % is set by controls: 0 for no effect and ±100 for the full control effect; potency is the fitted concentration of half-maximal effect.
SMILES,KB-3-1 tox,HT1080NT lethal,KB-V1 MDR tox,TDP1 cell noCPT,DT40 TDP1 CPT,HT1080 IDH1KD tx
O=c1[nH]c(-c2ccc(Cl)cc2)nc(=S)[nH]1,i,12.4%,i,-4.6%,8.5%,6.5%
COc1ccc(S(=O)(=O)NCc2cccnc2)cc1C(=O)Nc1ccccc1,i,2.8%,i,-16.6%,2.2%,4.5%
CSc1nnc(Cn2c(=O)sc3ccccc32)n1-c1ccccc1,i,0.2%,i,20.6µM*,20.6µM*,2.5%
CCc1ccccc1N(CC)C(=O)c1c(C)oc2ncn(C)c(=O)c12,i,·,i,?,?,·
COc1ccc(CC(=O)N2CCN(c3ccccn3)CC2)cc1OC,i,2.0%,i,-5.6%,-17.4%,-10.1%
CCN(c1ccccc1)c1ncnc2c1cnn2-c1ccc(OC)cc1,i,·,i,5.17µM*,8.2µM*,·
COCCCNC(=O)C1CCN(C(=O)c2cc3sccc3n2Cc2ccc(Cl)cc2)CC1,i,·,?,20.6µM*,13µM*,·
CCN(c1ccccc1)c1nnc(NC(=O)Nc2ccc(C)cc2)s1,i,·,i,16.4µM*,13µM*,·
CC(C)CNC(=O)c1ccc(-c2ccc(F)c(F)c2)c2ccoc12,i,-11.4%,i,18.4µM*,?,-7.8%
O=C(CCN1CCCCC1)c1ccc2c(c1)OCO2,?,-22.3%,i,10.3µM*,7.31µM*,-2.3%
COc1ccccc1CNC(=O)c1ccc(-c2ccccc2Cl)o1,i,-22.6%,i,?,?,-15.0%
COc1ccccc1-c1noc(-c2ccc(N3CCN(C)CC3)c([N+](=O)[O-])c2)n1,i,·,i,?,?,·
CN1c2ccccc2C(C)(C)C12C=Nc1c(ccc3ccccc13)O2 (stereo not drawn),i,5.0%,i,-6.2%,0.8%,-11.3%
Cc1ccc(NC(=O)CCSCCC(=O)Nc2ccc(C)c(C)c2)cc1C,i,-6.4%,i,-5.2%,-9.7%,-0.1%
COc1ccc(-c2nc(S(=O)(=O)c3ccccc3)c(N3CCCC3)o2)cc1,i,1.9%,i,-4.7%,-0.7%,0.7%
CC(OC(=O)c1ccc2ncsc2c1)C(=O)NC1CCCCC1C (stereo not drawn),i,-0.4%,i,?,-11.9%,8.9%
O=C(O)c1ccc(CNc2ncnc3nc[nH]c23)cc1,·,21.5%,·,-2.1%,7.9%,25.4%
Cc1ccc(C)c(CN2CCC3(CCC(CNC(=O)c4ccnn4C)O3)CC2)c1 (stereo not drawn),·,·,·,-28.2%,-6.0%,·
CN(CC(=O)Nc1ccc(Cl)c(C(F)(F)F)c1)C(=O)C1CSC2(C)CCC(=O)N12 (stereo not drawn),i,3.4%,i,18.4µM*,?,-11.1%
Cc1cccc(C)c1Nc1c(-c2ccsc2)nc2ccc(Cl)cn12,i,·,i,7.31µM*,?,·
O=C(NCc1ccc2c(c1)CCN2C(=O)c1ccccc1)c1cc2ccccc2[nH]1,i,·,i,?,?,·
C[C@]12CCC(=O)C=C1CC[C@H]1[C@@H]3CC[C@](O)(C(=O)CO)[C@@]3(C)C[C@H](O)[C@@]12F,·,·,·,26.6µM*!,?,·
Cc1ccc(-c2cc(C(=O)Nc3nccs3)c3ccccc3n2)o1,i,6.9%,7.31µM*,?,?,5.6%
CC1CCN(S(=O)(=O)N2CCCC(C(=O)NCc3ccc(F)cc3)C2)CC1 (stereo not drawn),i,-6.8%,i,?,?,-3.2%
O=C(CSc1ncn[nH]1)N1N=C2/C(=C/c3ccccc3)CCCC2C1c1ccccc1 (stereo not drawn),i,?,?,?,?,?
SMILES,KB-3-1 tox,HT1080NT lethal,KB-V1 MDR tox,TDP1 cell noCPT,DT40 TDP1 CPT,HT1080 IDH1KD tx
CCN1CCN(CCNC(=O)c2ccc3c(c2)N(Cc2cccc(Cl)c2)C(=O)c2ccccc2S3=O)CC1 (stereo not drawn),?,-19.9%,i,-2.5%,-16.6%,?
COc1ccccc1C(C(=O)NC1CCCC1)N(C(=O)c1csnn1)C1CC1 (stereo not drawn),i,-0.8%,i,0.5%,5.1%,-2.6%
NC(=O)c1cccc(-c2ccnc3c2CC(C(=O)Nc2ccc(Cl)cc2)O3)c1 (stereo not drawn),i,?,i,13µM*,23.1µM*,?
Cc1cc(OCC(=O)OC(C)C(=O)NC2CC2)c(C(C)C)cc1Cl (stereo not drawn),i,1.1%,?,?,?,0.7%
Cc1ccc(-n2c3c(c(O)c(-c4ccccc4)c2=O)C(=O)CC(C)(C)C3)cc1,i,0.5%,11.6µM*,-17.7%,?,5.5%
NC1=NC[C@H](Cc2ccc(O)cc2)N1CCC12CC3CC(CC(C3)C1)C2,?,-17.0%,i,?,8.2µM*,-15.8%
Nc1[nH]c(C(=O)c2ccccc2)c(-c2c(F)cccc2F)c1C(=O)c1ccc(Cl)c(Cl)c1,?,?,i,?,?,?
CCOC(=O)N1CCN(C(=O)c2cc(-c3ccc(OCC)cc3)nc3ccccc23)CC1,4.61µM*,5.01µM*,2.31µM*,3.66µM*,4.61µM*,5.01µM*
O=C(c1ccc2c(c1)N(Cc1ccc(F)cc1)CCS2)N1CCN(c2ccccc2)CC1,i,·,?,23.1µM*,20.6µM*,·
CC(C)c1ccc(S(=O)(=O)N2CCC(n3c(C(F)(F)F)nc4cccnc43)CC2)cc1,i,·,i,?,?,·
